Several values for one entry are separate records, joined by “and”; a condition that tells them apart may be missing. Identical values can stand only once. This is part of a sample that, as a whole, favours compounds with a hit. Of some 83,000 tested, about 20% had one in any assay.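 48-hour exposure, single concentration, 96-well plates; percent growth endpoint where 0 means no net growth. Active: below 10.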 Unmarked numbers belong to inactive results. Activity calls are given as the source filed them.
Legend:
Test in all cases: NCI-60 one-dose screen, 48 h (100 = growth as untreated, 0 = no growth, -100 = all killed)
Conditions in all cases: 10 µM unless noted
[1] = test system: SR leukemia
[2] = test system: RPMI-8226 leukemia
[3] = test system: OVCAR-8 ovarian
[4] = test system: OVCAR-5 ovarian
[5] = test system: OVCAR-4 ovarian
[6] = test system: SK-OV-3 ovarian
[7] = test system: IGROV1 ovarian
[8] = test system: OVCAR-3 ovarian
[9] = test system: HS 578T breast
[10] = test system: NCI/ADR-RES ovarian

| SMILES | growth [1] | growth [2] | growth [3] | growth [4] | growth [5] | growth [6] | growth [7] | growth [8] | growth [9] | growth [10] |
| --- | --- | --- | --- | --- | --- | --- | --- | --- | --- | --- |
| CN(C)c1ccc(/C=C/c2n(Cc3ccc4ccccc4c3)c3ccccc3[n+]2Cc2ccc3ccccc3c2)cc1 | -29.3% (active) | -36.7% (active) | -31.3% (active) | -97.6% (active) | -79% (active) | -80.3% (active) | -75.9% (active) | -45.2% (active) | -46.3% (active) | -80.7% (active) |
| O=C(N=Nc1c(O)[nH]c2ccc(Br)cc12)c1ccc2nc(-c3ccc(Cl)cc3)[nH]c2c1 | 15.1% | 58.6% | -25.9% (active) | 10.6% | -28% (active) | 24.3% | -49.4% (active) | -4.77% (active) | -1.71% (active) | 92.4% |
| NC1(c2ccc(-c3ccc4ncnc(NCc5ccccc5)c4c3)cn2)COC1 | 101% and 92.4% | 117% and 110% | 113% and 117% | 102% and 103% | 106% and 109% | 143% and 109% | 116% and 108% | 106% and 74.8% | 105% | 104% and 107% |
| CC1=C(C)C(=O)C(NCCN2CCOCC2)=C(Br)C1=O | 55.9% | 58.6% | 16.3% | 4% (active) | -67.4% (active) | 87.5% | 31.4% | -26.9% (active) | 60.4% | 86.4% |
| Cc1nn(-c2ccccc2)c2nc(C)n(C(=O)N/N=C/c3ccccc3)c(=O)c12 | 115% | 103% | 101% | 101% | 101% | 95.5% | 97.6% | 118% | 84.3% | 100% |
| Cc1cccc(/C=C/c2ccc(NC(=S)NCCCCN(C)C)cc2)c1 | -17.4% (active) | -26.1% (active) | -62.3% (active) | -94.2% (active) | -93.7% (active) | -65.9% (active) | -91% (active) | -55.4% (active) | -54% (active) | -95.1% (active) |
| O=C(Nc1nc2ccc([N+](=O)[O-])cc2s1)Nc1ccc(Cl)cc1Cl | 47.6% | 23.5% | 48.4% | 84.6% | 54.6% | 4.05% (active) | 60.7% | 65.4% | 46.4% | 26.6% |
| COc1nc(N)ncc1-c1ccc2ncnc(N3CCc4cc(F)c(Cl)cc43)c2c1 | -11.2% (active) | 14% | -24.1% (active) | -2.67% (active) | -84.5% (active) | -36.6% (active) | -45.3% (active) | -24.7% (active) | 7.35% (active) | 18.9% |
| COc1sc(/C=N/NC(=O)c2[nH]c3ccc(Br)cc3c2-c2ccccc2)cc1Cl | 11.1% | 12.7% | -30.4% (active) | -29.3% (active) | 29.9% | 12.1% | -41.1% (active) | 4.74% (active) | 7.66% (active) | -48.7% (active) |
| O=C(NN1C(=O)/C(=C/C=C/c2ccc([N+](=O)[O-])o2)SC1=S)c1ccc([N+](=O)[O-])cc1 | -5.7% (active) | -30.6% (active) | -75.5% (active) | -100% (active) | -99% (active) | -100% (active) | -96.4% (active) | -97.1% (active) | -27.3% (active) | -44% (active) |
| Cc1nc2sccn2c1-c1nnc(SCc2ccccc2)o1 | 87.5% | 79.1% | 96.5% | 90.2% | 79.8% | 97.9% | 92% | 117% | 107% | 78.1% |
| CN(C)c1nc(NCCNS(=O)(=O)c2ccc(C(=O)/C=C/c3ccc(F)cc3)cc2)nc(N2CCOCC2)n1 | -25.7% (active) | -28.4% (active) | 42.3% | 96% | 64.5% | 82.5% | -44.9% (active) | 64.1% | 73.5% | 49.3% |
| COc1ccc(Nc2ncnc3sc4c(c23)CCN(Cc2ccccc2)C4)cc1 | 82.9% | 62.1% | 82.8% | 106% | 68.4% | 102% | 80.8% | 93.7% | 74.8% | 76.7% |
| Cc1ccc2nc(NC(=O)Nc3cccc(Cl)c3)sc2c1 | 89.9% | 96.7% | 107% | 118% | 99.5% | 102% | 98.4% | 123% | 116% | 93.9% |
| CC1=C(C(=O)Nc2ccccc2)C(c2cccc(Cl)c2Cl)n2c(nc3ccccc32)N1 (stereo not given) | 6.58% (active) | 37% | 66.6% | 82.8% | 49.4% | 84.3% | 54.9% | 42.2% | 66% | 46.3% |
| CCCCNc1ccc2c3c(cccc13)C(=O)N(NCC(O)COc1ccc3c(C)cc(=O)oc3c1)C2=O (stereo not given) | 70.2% | 69.3% | 91.2% | 106% | 74.6% | 99.4% | 78.9% | 87.8% | 80.7% | 85.8% |
| C#CCCCNCCNc1ccnc2cc(Cl)ccc12 | 2.22% (active) | 47.9% | 79.6% | 64.3% | 89.8% | 103% | 84.6% | 85.8% | 91.8% | 68.8% |
| Cc1nn(-c2ccccc2)c2nc(C)n(C(=O)N/N=C/c3cccc([N+](=O)[O-])c3)c(=O)c12 | 98.6% | 94% | 94.5% | 84.7% | 53.2% | 106% | 91.9% | 99.8% | 91.2% | 93.3% |
| Cc1nn(-c2ccccc2)c2nc(C)n(CC(=O)N/N=C/c3ccccc3O)c(=O)c12 | 54.7% | 29.1% | 22% | 46.6% | 31.2% | 25% | 24.2% | 51.3% | 55.4% | 16.7% |
| Cc1[nH]nc2ccc3nc(-c4cn[nH]c4C(F)(F)F)c4c(c3c12)CCCC4 | 16.6% | 1.04% (active) | 4.15% (active) | 3.15% (active) | 29.6% | -54.2% (active) | -42.4% (active) | -15% (active) | -28.6% (active) | 19.8% |
| COc1ccc(NC(=O)Cn2c(/C=C/c3ccc([N+](=O)[O-])cc3)nc3ccccc3c2=O)cc1 | 88.9% | 90.6% | 45.8% | 76.4% | 16.4% | 33.6% | 59.6% | 60.2% | 29.9% | 39% |
| COC(=O)c1c(C(=O)OC)c2ccc3c4ccccc4ccc3n2c1C(=O)C(C)Br (stereo not given) | 3.43% (active) | 3.26% (active) | 15.6% | 75.7% | 41.4% | 81.9% | 42.2% | 16.7% | 65.6% | 37.5% |
| CN(C)c1nc(NCCNS(=O)(=O)c2ccc(C(=O)/C=C/c3ccccc3)cc2)nc(N2CCOCC2)n1 | -42.7% (active) | 0.0245% (active) | 83.4% | 93.6% | 88.3% | 97.7% | 80.5% | 111% | 76.1% | 82.4% |
| O=C(CSc1nnc(-c2ccc(-c3nc4ccc(Cl)cc4[nH]3)cc2)o1)Nc1ccc(Br)cc1 | 17.1% | 8.9% (active) | -31.8% (active) | 47.5% | 16% | 73% | 53.4% | 9.66% (active) | -0.329% (active) | 15% |
| COc1ccc2[nH]c(O)c(N=Nc3nc(-c4ccccc4)cs3)c2c1 | 27% | 58.6% | 6.68% (active) | 53.2% | -7.14% (active) | -17.4% (active) | 36.1% | -2.28% (active) | 41.6% | 3.46% (active) |
| CN(C)C(=O)c1cc(-c2ccc3ncnc(N4CCc5cc(F)c(Cl)cc54)c3c2)cnc1N | -57% (active) | -34.6% (active) | -8.58% (active) | -15% (active) | -17.5% (active) | -32.8% (active) | -62.5% (active) | -58.1% (active) | -44.2% (active) | -12.5% (active) |
